Compound activity (PubChem)
Sfp PPTase inh – qHTS Assay for Inhibitors of Bacillus subtilis Sfp phosphopantetheinyl transferase (PPTase); Biochemical Sfp PPTase activity, qHTS; 4'-phosphopantetheinyl transferase ffp (Bacillus subtilis), Q9F4F7; actives 3.5% (n = 310,000); Potency, µM, usual class: inhibitors; AID 1490, 2009;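 also: the enzyme is Sfp with the accession as filed and its product quenches rhodamine fluorescence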
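Sfp 15 nM + cpd, 15 min RT; start w/ rhodamine-CoA 5 uM, BHQ-2-YbbR 12.5 uM (final); 50 mM Hepes pH 7.6, 10 mM MgCl2, 0.01% NP-40, 0.01% BSA; read 525/598 nm at 0 and 30 min.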
JMJD2A Tudor inh – qHTS Assay for Inhibitors of JMJD2A-Tudor Domain. Lysine-specific demethylase 4A (Homo sapiens), O75164. AlphaScreen JMJD2A-Tudor / H3K4me3 peptide binding. Potency, µM (top dose mostly 114 µM), actives largely listed as inhibitors. actives 4.4% (n = 390,000); also: nearly all actives have a fitted effect of over 50% in size
BAZ2B block – qHTS Assay for Inhibitors of BAZ2B; AlphaScreen BAZ2B-H3K14Ac peptide displacement; Potency, µM (doses to about 114 µM), most hits filed as inhibitors; actives 4.4% (n = 360,000); AID 504333, 2011; also: nearly all actives have a fitted effect of over 60% in size
Target sequence (Q9UIF8 whole entry, looked up): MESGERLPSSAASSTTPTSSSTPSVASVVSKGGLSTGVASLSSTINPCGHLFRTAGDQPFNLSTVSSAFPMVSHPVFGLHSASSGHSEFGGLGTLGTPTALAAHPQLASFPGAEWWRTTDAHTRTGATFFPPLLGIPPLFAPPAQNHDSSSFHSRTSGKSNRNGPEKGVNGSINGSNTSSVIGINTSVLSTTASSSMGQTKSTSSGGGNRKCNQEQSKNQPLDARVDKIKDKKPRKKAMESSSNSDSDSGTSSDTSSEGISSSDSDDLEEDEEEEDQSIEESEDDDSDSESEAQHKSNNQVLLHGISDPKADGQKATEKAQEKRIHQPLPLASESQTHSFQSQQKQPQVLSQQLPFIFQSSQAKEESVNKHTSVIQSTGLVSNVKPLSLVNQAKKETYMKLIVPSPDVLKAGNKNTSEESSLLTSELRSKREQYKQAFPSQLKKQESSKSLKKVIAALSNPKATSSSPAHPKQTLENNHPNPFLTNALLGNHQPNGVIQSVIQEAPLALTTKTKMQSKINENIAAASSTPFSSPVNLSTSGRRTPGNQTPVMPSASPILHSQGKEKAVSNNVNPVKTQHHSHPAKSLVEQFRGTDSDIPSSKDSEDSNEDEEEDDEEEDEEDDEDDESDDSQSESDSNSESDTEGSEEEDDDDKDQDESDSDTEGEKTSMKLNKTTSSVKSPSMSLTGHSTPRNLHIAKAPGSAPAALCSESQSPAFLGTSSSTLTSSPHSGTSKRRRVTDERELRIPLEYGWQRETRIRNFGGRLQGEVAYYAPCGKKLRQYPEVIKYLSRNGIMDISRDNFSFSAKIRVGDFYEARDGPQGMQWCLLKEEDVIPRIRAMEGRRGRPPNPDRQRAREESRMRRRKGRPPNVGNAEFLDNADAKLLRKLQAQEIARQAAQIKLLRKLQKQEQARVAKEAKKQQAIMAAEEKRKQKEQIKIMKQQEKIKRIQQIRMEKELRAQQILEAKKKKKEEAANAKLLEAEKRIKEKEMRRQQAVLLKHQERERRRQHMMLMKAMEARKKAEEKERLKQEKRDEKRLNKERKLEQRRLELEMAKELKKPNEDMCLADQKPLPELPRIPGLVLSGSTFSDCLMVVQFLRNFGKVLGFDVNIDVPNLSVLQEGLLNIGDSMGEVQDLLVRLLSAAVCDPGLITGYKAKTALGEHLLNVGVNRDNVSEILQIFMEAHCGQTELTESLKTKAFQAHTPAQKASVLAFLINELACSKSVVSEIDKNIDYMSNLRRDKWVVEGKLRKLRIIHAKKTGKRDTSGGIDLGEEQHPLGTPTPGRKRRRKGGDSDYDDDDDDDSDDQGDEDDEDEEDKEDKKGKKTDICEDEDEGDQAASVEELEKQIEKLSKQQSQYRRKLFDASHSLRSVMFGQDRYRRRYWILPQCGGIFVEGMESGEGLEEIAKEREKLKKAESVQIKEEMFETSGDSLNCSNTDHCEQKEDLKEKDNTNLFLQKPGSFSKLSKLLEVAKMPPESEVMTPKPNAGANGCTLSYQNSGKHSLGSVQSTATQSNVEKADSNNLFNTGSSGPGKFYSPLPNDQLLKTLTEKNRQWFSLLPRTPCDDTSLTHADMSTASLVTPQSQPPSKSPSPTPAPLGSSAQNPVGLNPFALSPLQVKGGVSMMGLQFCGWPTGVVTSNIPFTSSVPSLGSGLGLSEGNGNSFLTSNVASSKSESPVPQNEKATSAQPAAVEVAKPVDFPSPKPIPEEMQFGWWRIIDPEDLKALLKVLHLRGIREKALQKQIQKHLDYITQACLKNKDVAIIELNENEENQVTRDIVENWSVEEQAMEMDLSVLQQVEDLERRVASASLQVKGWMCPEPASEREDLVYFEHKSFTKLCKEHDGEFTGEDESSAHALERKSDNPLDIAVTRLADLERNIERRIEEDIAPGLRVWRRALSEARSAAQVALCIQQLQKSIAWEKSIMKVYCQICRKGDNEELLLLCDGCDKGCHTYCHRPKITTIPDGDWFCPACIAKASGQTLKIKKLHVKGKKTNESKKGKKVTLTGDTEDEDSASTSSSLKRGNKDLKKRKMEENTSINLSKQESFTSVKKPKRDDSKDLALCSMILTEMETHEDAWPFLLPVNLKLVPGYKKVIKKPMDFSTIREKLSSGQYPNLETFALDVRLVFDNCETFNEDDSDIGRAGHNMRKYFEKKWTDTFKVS
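Inhibition is scored as reduced AlphaScreen emission. The BAZ2B/b-H3(5-23)K14Ac complex (50 nM each) in PBS pH 7.4, 0.01% Tween-20 meets compound (up to 110 uM) for 30 min at RT before bead addition.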
G9a block – qHTS Assay for Inhibitors of Histone Lysine Methyltransferase G9a. Histone-lysine N-methyltransferase EHMT2 (Homo sapiens), Q96KQ7. G9a H3K9 monomethylation, AlphaScreen, 2 h. Potency, µM (titrated, usually from 102 µM), hits mostly inhibitors. actives 8.8% (n = 350,000). AID 504332, 2011; also: nearly all actives have a fitted effect of over 75% in size
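Signal arises when biotinylated H3K9 peptide, once monomethylated, bridges streptavidin donor and antibody-captured acceptor beads. Enzyme at 20 nM was preincubated 15 min with test compounds; peptide 500 nM and SAM 20 uM then reacted for 2 h.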
HP1b chromo inh – HTS for Inhibitors of HP1-beta Chromodomain Interactions with Methylated Histone Tails; Chromobox protein homolog 1 (Homo sapiens), P83916; AlphaScreen HP1-beta / biotin-H3K9me3 peptide binding; Potency, µM (doses to about 114 µM), actives largely listed as inhibitors; actives 0.56% (n = 390,000); AID 540317, 2011; also: nearly all actives have a fitted effect of over 70% in size
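Compound inhibition of the preformed complex between 50 nM HP1-beta and 50 nM biotinylated H3K9me3 peptide was read by AlphaScreen. Buffer was PBS pH 7.4 with 0.01% Tween-20. Incubations ran 30 min at room temperature, with 10 ug/mL donor/acceptor beads.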
Sfp PPTase conf – Confirmation qHTS Assay for Inhibitors of Bacillus subtilis Sfp phosphopantetheinyl transferase (PPTase) | shares compounds with Sfp PPTase inh | Sfp PPTase enzymatic assay, qHTS titration | Potency, µM (titrated, usually from 114 µM), most hits filed as inhibitors | actives 79% (n = 380) | AID 2701, 2010
Sfp gel assay – Gel-Based Assay for Inhibitors of Bacillus subtilis Sfp phosphopantetheinyl transferase (PPTase). shares compounds with Sfp PPTase inh. purified Sfp, gel-based phosphopantetheinylation read-out. Potency, µM, most hits filed as inhibitors. actives 20% (n = 210);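 active = potency below 100 µM; inconclusive = dose-dependent response but potency above 100 µM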;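 also: potency is an IC50 for inhibitors of Sfp transfer activity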
Of the large screens only hits and unclear results are named; the others gave an inactive call (follow-up assays come after a bar, where shown); ! = not active in a repeat. Rows were chosen to be rich in hits. Some 12% of all compounds tested hit in one or more screens of this group. Unless noted, calls follow the shape of the dose curve; as a rule, active = well fitted curve in the direction sought with a large enough effect; inconclusive = small, poorly fitted or top-dose-only effect, or another doubt; inactive = no such curve, though single readings can be large; an effect the other way counts as inactive or inconclusive.

Nn1c(=O)c2ccccc2n2c(SCc3ccc(C(F)(F)F)cc3)nnc12	Sfp PPTase inh 44.7µM, G9a block 3.98µM | Sfp PPTase conf inconclusive | Sfp gel assay inactive
CCOC(=O)c1cc(=O)n2nc(-c3ccccc3F)nc2s1	Sfp PPTase inh 14.1µM, JMJD2A Tudor inh inconclusive, G9a block inconclusive | Sfp PPTase conf 59.1µM
O=C(Nc1ccccc1Cl)c1cnccn1	none
c1ccc2sc(NC3=NCN(C4CCCCCC4)CN3)nc2c1	none
COC(=O)c1cc(C)nc(Sc2ccccc2N)n1	Sfp PPTase inh 2µM, JMJD2A Tudor inh 44.7µM, G9a block 3.55µM, HP1b chromo inh inconclusive | Sfp PPTase conf 4.18µM
CO/N=C(/C(=O)N[C@@H]1C(=O)N2C(C(=O)O)=C(CSc3cnns3)CS[C@H]12)c1csc(N)n1	Sfp PPTase inh 39.8µM, G9a block inconclusive (no result: JMJD2A Tudor inh, BAZ2B block, HP1b chromo inh) | Sfp PPTase conf 52.7µM | Sfp gel assay 55.6µM
c1ccc(-c2nnc(CN3CCCc4ccccc43)o2)cc1	Sfp PPTase inh 14.1µM, BAZ2B block inconclusive, G9a block inconclusive | Sfp PPTase conf 46.9µM | Sfp gel assay inconclusive
Cc1ccc(C(=O)CSc2nnc3c4ccccc4nc(Cc4ccccc4)n23)cc1	Sfp PPTase inh 8.91µM | Sfp PPTase conf inconclusive | Sfp gel assay inactive
OC1CCN(C(c2ccc3ncccc3c2)c2nnnn2C2CCCCC2)CC1 (stereo not given)	none
OCCn1c(CSc2nnc(-c3ccco3)n2-c2ccccc2)nc2ccc(Cl)cc21	Sfp PPTase inh 3.98µM, JMJD2A Tudor inh inconclusive, G9a block inconclusive | Sfp PPTase conf 11.8µM | Sfp gel assay inactive
COc1ccc(OC)c(NC(=O)NCCN2CCN(c3ccccc3)CC2)c1	G9a block inconclusive
COc1ccccc1N1CCN(C2CC(=O)N(c3cccc(Br)c3)C2=O)CC1 (stereo not given)	none (no result: G9a block)
CCn1c(SCC(=O)NCC2CCCO2)nnc1-c1ccccc1OC (stereo not given)	none (no result: Sfp PPTase inh)
O=C(CN1C(=O)NC(Cc2ccccc2)C1=O)Nc1ccccc1OC(F)F (stereo not given)	G9a block inconclusive (no result: Sfp PPTase inh)
COCCNc1oc(-c2ccc(COc3ccc(OC)cc3)o2)nc1C#N	JMJD2A Tudor inh inconclusive, BAZ2B block inconclusive, HP1b chromo inh inconclusive (no result: Sfp PPTase inh)
Cc1cc2cc(C(c3nnnn3CC3CCCO3)N3CCCc4ccccc43)c(=O)[nH]c2cc1C (stereo not given)	Sfp PPTase inh 1.41µM, JMJD2A Tudor inh inconclusive, G9a block inconclusive | Sfp PPTase conf 18.7µM
O=C(Cn1nnc(-c2ccccc2)n1)N/N=C/c1cc([N+](=O)[O-])ccc1O	JMJD2A Tudor inh inconclusive, BAZ2B block inconclusive
O=Cc1cccn1-c1cccc([N+](=O)[O-])c1	Sfp PPTase inh inconclusive, HP1b chromo inh inconclusive (no result: G9a block)
CCOC(=O)CSc1nnc([C@H](CC(C)C)NC(=O)OC(C)(C)C)o1	none
Cc1ccc(-c2nc3cnccn3c2Nc2ccccc2)o1	Sfp PPTase inh 4.47µM, JMJD2A Tudor inh inconclusive, G9a block 7.94µM, HP1b chromo inh inconclusive | Sfp PPTase conf 3.32µM
CCC1CC2(C)NC(=O)c3c(sc4c3CC(C)(C)OC4)N2C1=O (stereo not given)	Sfp PPTase inh 15.8µM, G9a block 31.6µM, HP1b chromo inh inconclusive | Sfp PPTase conf 18.7µM
Cc1ccc(-n2cc(CNCCN3CCOC3=O)c(-c3cccc(C)c3)n2)cc1	Sfp PPTase inh 44.7µM, BAZ2B block inconclusive, G9a block 35.5µM | Sfp PPTase conf inactive | Sfp gel assay inactive
O=C(O)c1ccnc(SCC(=O)c2ccccc2)c1	Sfp PPTase inh 3.55µM, G9a block 22.4µM | Sfp PPTase conf 52.7µM
CNC[C@H](O)c1ccc(O)c(O)c1	Sfp PPTase inh 25.1µM!, BAZ2B block 50.1µM, G9a block 7.94µM! | Sfp PPTase conf inconclusive | Sfp gel assay inactive
O=C(CSc1ccc(-c2ccco2)nn1)c1ccccc1	Sfp PPTase inh 3.16µM, JMJD2A Tudor inh inconclusive, BAZ2B block 50.1µM, G9a block 7.94µM | Sfp PPTase conf 9.37µM
CC1(C)Cc2c(sc(/N=C/N3CCCCCC3)c2C#N)C(C)(C)N1	none
CCC(C)(C)C1CCC2(CC1)NC(CO)(CO)CO2 (stereo not given)	none
CCOC(=O)Nc1ccc2c(c1)N(CCCN(C)C)c1ccccc1CC2	JMJD2A Tudor inh inconclusive
COc1ccccc1CNC(=O)Nc1cccs1	Sfp PPTase inh 3.98µM, JMJD2A Tudor inh 56.2µM, BAZ2B block inconclusive, HP1b chromo inh inconclusive | Sfp PPTase conf 23.5µM
CCC1CCc2c(sc(NC(=O)c3cnccn3)c2C(N)=O)C1 (stereo not given)	Sfp PPTase inh 10µM, JMJD2A Tudor inh inconclusive, G9a block 3.55µM, HP1b chromo inh inconclusive | Sfp PPTase conf 8.35µM
CCCOc1cccc(C2C(C(=O)c3ccco3)=C(O)C(=O)N2CCN(CC)CC)c1 (stereo not given)	G9a block inconclusive
CCCc1c(C(=O)NNc2ccccc2OC)cnn1-c1ccccc1	BAZ2B block inconclusive (no result: G9a block)
Nc1c(C(=O)NC2CC2)sc2nc3c(c(-c4ccco4)c12)CC/C3=C/c1ccco1	Sfp PPTase inh 5.01µM, JMJD2A Tudor inh 7.08µM, G9a block 3.16µM, HP1b chromo inh 14.1µM | Sfp PPTase conf 8.35µM
Cn1c(=O)[nH]c(=O)c2c1nc(N1CCN(Cc3ccccc3)CC1)n2CCSc1ncccn1	none
Cc1cnc(=O)[nH]c1SCC(=O)c1ccc(F)cc1	Sfp PPTase inh 14.1µM, BAZ2B block inconclusive, G9a block 7.08µM | Sfp PPTase conf 8.35µM
c1ccc(-c2ccc(-c3nc(-c4ccccn4)no3)cc2)cc1	Sfp PPTase inh 39.8µM | Sfp PPTase conf 52.7µM | Sfp gel assay inactive
c1ccc(CCc2nn3c(Cn4nnc5ccccc54)nnc3s2)cc1	Sfp PPTase inh 12.6µM, JMJD2A Tudor inh inconclusive, G9a block inconclusive, HP1b chromo inh inconclusive | Sfp PPTase conf 41.8µM
COC(=O)c1ccc(N2CCC(C)CC2)c(N)c1	Sfp PPTase inh 31.6µM, JMJD2A Tudor inh inconclusive, G9a block 8.91µM, HP1b chromo inh inconclusive | Sfp PPTase conf 18.7µM
Cc1nc(C)c(C(=O)C2=C(O)C(=O)N(CCN3CCOCC3)C2c2cccs2)s1 (stereo not given)	JMJD2A Tudor inh inconclusive, G9a block inconclusive
COc1ccc(/C=N/NC(=O)c2cc(-c3ccc(C)cc3C)nc3ccccc23)cc1COC(C)=O	none
Cc1ccc(S(=O)(=O)NC(=S)c2ccccc2)cc1	none (no result: Sfp PPTase inh, BAZ2B block, G9a block)
NC(=O)C1CC(=O)N(c2ccc(OCc3ccc(F)cc3)cc2)C1 (stereo not given)	none
